Among the data in PubChem BioAssay (NCI) are growth values, retold here.

Structures are written as SMILES. Compounds without any hit were thinned out: in the full panel of roughly 83,000, 20% have a hit.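 A percent growth of 40 corresponds to 60% growth inhibition; 0 means no net growth; -100 means all cells died. Active threshold: below 10.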 Active and inactive are the calls of the source.

The first assay relates to MDA-MB-435 melanoma. Briefly: NCI-60 one-dose screen, 48 h (100 = growth as untreated, 0 = no growth, -100 = all killed). The conditions noted are these: 10 µM unless noted.
Turning to `Cc1cc(NCCCNc2ccnc3cc(Cl)ccc23)nc(N2CCN(C)CC2)n1`, the growth is 46% (inactive).

Take `CCCc1cc(=O)n2c(C(=O)Nc3ccccc3OC)c(C(=O)Nc3ccc(F)cc3)sc2n1`: the growth was 65.8% [30 µM] (inactive).

`N#Cc1cccc(/C=C(/C(=O)c2ccccc2)c2ccccc2)c1`: the growth was 8.38% (active).

On to `CCC1(c2ccccc2)Oc2ccccc2-n2c(C#N)c3ccccc3c2C1=O` (centres undefined), for which the growth was 106% (inactive).

`C/C(=N/N=C(N)N)c1ccc(N)cc1`: the growth was 49% (inactive).

As for `CC(C)c1nc(N(C)S(C)(=O)=O)nc(-c2ccc(F)cc2)c1/C=C/[C@@H](O)C[C@@H](O)CC(=O)O`, the growth is 109% (inactive).

As for `COc1ccc(/C=C(\C#N)c2ccccc2)cc1`, the growth is 12% (inactive).

Consider `Fc1ccc([C@@H]2CCNC[C@H]2COc2ccc3c(c2)OCO3)cc1`, for which the growth is 46.5% (inactive).

Regarding `COc1cc(/C=C/C(=O)c2c(-c3ccc(F)cc3)nc3sc(C)nn23)cc(OC)c1OC`, the growth is 11.9% (inactive).

For `CCC(C)CC(CC)NCCN1CCN(C(CC)CC(C)CC)C1=S` (centres undefined), the growth was 26.8% (inactive).

As for `COc1cccc(-c2nnc(N)o2)c1`, the growth was 105% (inactive).

For the compound `CCCCSc1cc(C)nc(N)n1`, the growth is 97.2% (inactive).

With `Cc1ccsc1/C=C/C1=NCCCN1C`, the growth is 103% (inactive).

Consider `Nc1c2ccccc2nc2ccccc12` (tested in a mixture with another compound), for which the growth was 18.6% (inactive).

Take `COc1cc(/C=C/C(=O)c2c(-c3ccc(Cl)cc3)nc3sc(C)nn23)cc(OC)c1OC`: the growth is 73.9% (inactive).

Turning to `CCCCc1nc(Cl)c(CO)n1Cc1ccc(-c2ccccc2-c2nn[nH]n2)cc1`, the growth is 96.5% (inactive).

For `CN(CCOc1ccc(CC2SC(=O)NC2=O)cc1)c1ccccn1` (centres undefined), the growth is 98.3% (inactive).

With `N#Cc1c2ccccc2c2n1-c1ccccc1OC(c1ccccc1)C2=O` (centres undefined), the growth was 24.1% (inactive).

`Nc1nc(N)c([N+](=O)[O-])c(=O)[nH]1`: the growth was 104% (inactive).

For `Cc1c(C(N)=O)sc2ncn(Cc3ccccc3)c(=O)c12`, the growth is 53.7% (inactive).

`CC(=O)O[C@H]1C(=O)[C@@]2(C)C([C@H](OC(=O)c3ccccc3)[C@]3(O)C[C@H](OC(=O)[C@H](O)[C@@H](NC(=O)c4ccccc4)c4ccccc4)C(C)=C1C3(C)C)[C@]1(OC(C)=O)CO[C@@H]1C[C@@H]2O` (some centres undefined): the growth is -11.5% (active).

As for `CC1(C)OC(=O)C(=Cc2ccccc2Br)C(=O)O1`, the growth was 98% (inactive).

`COC1CC2CCC(C)C(O)(O2)C(=O)C(=O)N2CCCCC2C(=O)OC(C(C)CC2CCC(O)C(OC)C2)CC(=O)C(C)C=C(C)C(O)C(OC)C(=O)C(C)CC(C)/C=C/C=C/C=C1C` (centres undefined): the growth was 43.6% (inactive).

Turning to `COc1cc([C@@H]2c3cc4c(cc3C(O[C@@H]3O[C@@H]5CO[C@@H](c6cccs6)OC5[C@H](O)[C@H]3O)C3COC(=O)[C@@H]32)OCO4)cc(OC)c1O` (some centres undefined), the growth was -21.1% (active).

For `Cn1c(=O)c2nc(SCc3ccccc3)n(C)c2n(C)c1=O`, the growth is 113% (inactive).

As to `O=c1cc(-c2cccnc2)oc2c1ccc1ccccc12`, the growth was 67% (inactive).

On to `C/C(=N\N1CC(=O)NC1=O)c1ccc([N+](=O)[O-])o1`, for which the growth was 88.5% (inactive).

Take `NC(N)=N/N=C(/c1ccccc1)c1ccc(Cl)cc1`: the growth is -54.4% (active).

With `N#Cc1ccc(NC(=O)Nc2ccc(Oc3ccc(NC(=O)Nc4ccc(C#N)cc4)cc3)cc2)cc1`, the growth is 35.6% (inactive).

As for `Cc1c(NCc2nnc3n(Cc4ccccc4)c(=O)c4c5c(sc4n23)CCCC5)c(=O)n(-c2ccccc2)n1C`, the growth was 73.5% (inactive).

As for `O=C(Nc1ccc(OCc2nnc(-c3ccccc3)o2)c(F)c1)Nc1ccc(Cl)c(C(F)(F)F)c1`, the growth was 27.5% (inactive).

In the case of `Cc1cc(N2CCOCC2)nc(N2CCOCC2)n1`, the growth was 96.4% (inactive).

Regarding `COc1cc2c(C#N)n3c(c2cc1OC)C(=O)C(c1ccccc1)Oc1ccccc1-3` (centres undefined), the growth was 55.5% (inactive).

Take `O=[N+]([O-])c1ccc(N/N=C\c2ccccc2[N+](=O)[O-])nc1`: the growth is 107% (inactive).

For `CO[C@H]1CC(O[C@@H]2/C(C)=C/C[C@@H]3C[C@@H](C[C@]4(CC[C@H](C)[C@@H](C5CCCCC5)O4)O3)OC(=O)[C@@H]3C=C(C)/C(=N/O)[C@H]4OC/C(=C\C=C\[C@@H]2C)[C@]43O)O[C@@H](C)C1O` (some centres undefined), the growth was -86.1% (active).

Regarding `COc1ccc(OC)c(NC(=O)c2cc3oc4ccccc4c3cc2O)c1`, the growth is 105% (inactive).

In the case of `C=C1CC[C@@H]2[C@](C)(COC(C)=O)[C@H](OC(C)=O)CC[C@@]2(C)[C@@H]1CC(Nc1ccc(S(=O)(=O)Nc2cc(C)on2)cc1)C1=CCOC1=O` (some centres undefined), the growth is 35% (inactive).

A further assay concerns SW-620 colon. The description is as above. The note with it: 10 µM unless noted.
With `Cc1cc(NCCCNc2ccnc3cc(Cl)ccc23)nc(N2CCN(C)CC2)n1`, the growth was 37.3% (inactive).

Turning to `CCCc1cc(=O)n2c(C(=O)Nc3ccccc3OC)c(C(=O)Nc3ccc(F)cc3)sc2n1`, the growth is 64.1% [30 µM] (inactive).

Turning to `N#Cc1cccc(/C=C(/C(=O)c2ccccc2)c2ccccc2)c1`, the growth is 7.39% (active).

Consider `CCC1(c2ccccc2)Oc2ccccc2-n2c(C#N)c3ccccc3c2C1=O` (centres undefined), for which the growth was 107% (inactive).

As for `C/C(=N/N=C(N)N)c1ccc(N)cc1`, the growth was 97% (inactive).

Take `CC(C)c1nc(N(C)S(C)(=O)=O)nc(-c2ccc(F)cc2)c1/C=C/[C@@H](O)C[C@@H](O)CC(=O)O`: the growth was 107% (inactive).

`COc1ccc(/C=C(\C#N)c2ccccc2)cc1`: the growth is 71.4% (inactive).

As for `Fc1ccc([C@@H]2CCNC[C@H]2COc2ccc3c(c2)OCO3)cc1`, the growth was 98.4% (inactive).

Turning to `COc1cc(/C=C/C(=O)c2c(-c3ccc(F)cc3)nc3sc(C)nn23)cc(OC)c1OC`, the growth is 19.2% (inactive).

With `CCC(C)CC(CC)NCCN1CCN(C(CC)CC(C)CC)C1=S` (centres undefined), the growth is 29.1% (inactive).

On to `COc1cccc(-c2nnc(N)o2)c1`, for which the growth is 103% (inactive).

For the compound `CCCCSc1cc(C)nc(N)n1`, the growth was 97.8% (inactive).

For the compound `Cc1ccsc1/C=C/C1=NCCCN1C`, the growth was 105% (inactive).

In the case of `Nc1c2ccccc2nc2ccccc12` (tested in a mixture with another compound), the growth was 15.6% (inactive).

For `COc1cc(/C=C/C(=O)c2c(-c3ccc(Cl)cc3)nc3sc(C)nn23)cc(OC)c1OC`, the growth is 59.6% (inactive).

Consider `CCCCc1nc(Cl)c(CO)n1Cc1ccc(-c2ccccc2-c2nn[nH]n2)cc1`, for which the growth is 103% (inactive).

On to `CN(CCOc1ccc(CC2SC(=O)NC2=O)cc1)c1ccccn1` (centres undefined), for which the growth is 102% (inactive).

For `N#Cc1c2ccccc2c2n1-c1ccccc1OC(c1ccccc1)C2=O` (centres undefined), the growth is 56.9% (inactive).

As to `Nc1nc(N)c([N+](=O)[O-])c(=O)[nH]1`, the growth is 97.4% (inactive).

`Cc1c(C(N)=O)sc2ncn(Cc3ccccc3)c(=O)c12`: the growth was 103% (inactive).

Regarding `CC(=O)O[C@H]1C(=O)[C@@]2(C)C([C@H](OC(=O)c3ccccc3)[C@]3(O)C[C@H](OC(=O)[C@H](O)[C@@H](NC(=O)c4ccccc4)c4ccccc4)C(C)=C1C3(C)C)[C@]1(OC(C)=O)CO[C@@H]1C[C@@H]2O` (some centres undefined), the growth is 43.4% (inactive).

Consider `CC1(C)OC(=O)C(=Cc2ccccc2Br)C(=O)O1`, for which the growth was 96.2% (inactive).

For `COC1CC2CCC(C)C(O)(O2)C(=O)C(=O)N2CCCCC2C(=O)OC(C(C)CC2CCC(O)C(OC)C2)CC(=O)C(C)C=C(C)C(O)C(OC)C(=O)C(C)CC(C)/C=C/C=C/C=C1C` (centres undefined), the growth was 64.5% (inactive).

For `COc1cc([C@@H]2c3cc4c(cc3C(O[C@@H]3O[C@@H]5CO[C@@H](c6cccs6)OC5[C@H](O)[C@H]3O)C3COC(=O)[C@@H]32)OCO4)cc(OC)c1O` (some centres undefined), the growth was -8.91% (active).

With `Cn1c(=O)c2nc(SCc3ccccc3)n(C)c2n(C)c1=O`, the growth was 106% (inactive).

As to `O=c1cc(-c2cccnc2)oc2c1ccc1ccccc12`, the growth was 81.5% (inactive).

On to `C/C(=N\N1CC(=O)NC1=O)c1ccc([N+](=O)[O-])o1`, for which the growth is 97.2% (inactive).

With `NC(N)=N/N=C(/c1ccccc1)c1ccc(Cl)cc1`, the growth was 47.6% (inactive).

Regarding `N#Cc1ccc(NC(=O)Nc2ccc(Oc3ccc(NC(=O)Nc4ccc(C#N)cc4)cc3)cc2)cc1`, the growth is 15.8% (inactive).

Turning to `Cc1c(NCc2nnc3n(Cc4ccccc4)c(=O)c4c5c(sc4n23)CCCC5)c(=O)n(-c2ccccc2)n1C`, the growth was 103% (inactive).

For `O=C(Nc1ccc(OCc2nnc(-c3ccccc3)o2)c(F)c1)Nc1ccc(Cl)c(C(F)(F)F)c1`, the growth was 17.6% (inactive).

For `Cc1cc(N2CCOCC2)nc(N2CCOCC2)n1`, the growth is 102% (inactive).

For the compound `COc1cc2c(C#N)n3c(c2cc1OC)C(=O)C(c1ccccc1)Oc1ccccc1-3` (centres undefined), the growth was 87.6% (inactive).

With `O=[N+]([O-])c1ccc(N/N=C\c2ccccc2[N+](=O)[O-])nc1`, the growth is 107% (inactive).

As for `CO[C@H]1CC(O[C@@H]2/C(C)=C/C[C@@H]3C[C@@H](C[C@]4(CC[C@H](C)[C@@H](C5CCCCC5)O4)O3)OC(=O)[C@@H]3C=C(C)/C(=N/O)[C@H]4OC/C(=C\C=C\[C@@H]2C)[C@]43O)O[C@@H](C)C1O` (some centres undefined), the growth was -73.2% (active).

As to `COc1ccc(OC)c(NC(=O)c2cc3oc4ccccc4c3cc2O)c1`, the growth was 104% (inactive).

Regarding `C=C1CC[C@@H]2[C@](C)(COC(C)=O)[C@H](OC(C)=O)CC[C@@]2(C)[C@@H]1CC(Nc1ccc(S(=O)(=O)Nc2cc(C)on2)cc1)C1=CCOC1=O` (some centres undefined), the growth is 14.7% (inactive).
